Data as given in PMC7862700, “An all-to-all approach to the identification of sequence-specific readers for epigenetic DNA modifications on cytosine”.

Columns and labels:
Assay in all cases: DAPPL (digital affinity profiling via proximity ligation, sequencing); 10 mM Tris-HCl pH 7.5, 50 mM NaCl, 1 mM DTT, 4% glycerol, room temperature, 30 min; GST-TFs on glutathione beads, 16-mer random dsDNA library, 0.1% formaldehyde crosslink after washing; high values mean tight binding
Conditions in all cases: protein: recombinant; tags: N-terminal GST; dsDNA, one strand shown
FLI1 = target: T1, FLI1 (Homo sapiens, UniProt Q01543 1-452)
T1 sequence: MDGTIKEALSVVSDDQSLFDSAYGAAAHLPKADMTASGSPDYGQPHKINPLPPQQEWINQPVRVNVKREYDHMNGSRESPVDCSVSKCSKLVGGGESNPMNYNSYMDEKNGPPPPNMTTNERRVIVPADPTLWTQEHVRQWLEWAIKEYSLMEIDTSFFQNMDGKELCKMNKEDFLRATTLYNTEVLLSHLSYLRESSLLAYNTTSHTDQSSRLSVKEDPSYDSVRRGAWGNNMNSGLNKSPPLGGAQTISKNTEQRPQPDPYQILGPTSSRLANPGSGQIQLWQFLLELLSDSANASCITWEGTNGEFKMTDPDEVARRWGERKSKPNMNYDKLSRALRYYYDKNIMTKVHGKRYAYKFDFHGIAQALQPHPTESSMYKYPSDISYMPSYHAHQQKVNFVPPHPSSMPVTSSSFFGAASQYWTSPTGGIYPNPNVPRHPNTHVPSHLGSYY
Method in brief: (§1)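 Human transcription factors were made in yeast as GST fusions, captured on glutathione beads and barcoded with DNA. With a tag-only sample included, the pool was incubated with 200 nmole of a random double-stranded 16-mer DNA library in Tris/NaCl/DTT/glycerol buffer at room temperature for 30 min, then crosslinked with 0.1% formaldehyde after washing, ligated by proximity, amplified and sequenced. For binding signal, each hexamer's read frequency for a factor is divided by its frequency for the tag-only sample.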

ELK1 = target: T2, ELK1 (Homo sapiens, UniProt P19419 1-428)
T2 sequence: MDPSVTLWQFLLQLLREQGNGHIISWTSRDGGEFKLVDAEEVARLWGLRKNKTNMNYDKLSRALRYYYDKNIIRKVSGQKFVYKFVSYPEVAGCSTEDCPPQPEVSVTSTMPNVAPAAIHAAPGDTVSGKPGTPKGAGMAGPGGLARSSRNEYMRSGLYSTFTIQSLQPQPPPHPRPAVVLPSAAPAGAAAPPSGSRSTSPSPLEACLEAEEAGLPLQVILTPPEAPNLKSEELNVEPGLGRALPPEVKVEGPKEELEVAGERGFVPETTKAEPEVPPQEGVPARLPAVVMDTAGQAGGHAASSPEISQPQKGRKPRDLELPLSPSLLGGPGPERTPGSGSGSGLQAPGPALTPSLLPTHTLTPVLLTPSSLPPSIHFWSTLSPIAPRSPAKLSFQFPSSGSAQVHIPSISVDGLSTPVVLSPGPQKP
Method in brief: as §1

GABPA = target: T3, GABPA (Homo sapiens, UniProt Q06546 1-454)
T3 sequence: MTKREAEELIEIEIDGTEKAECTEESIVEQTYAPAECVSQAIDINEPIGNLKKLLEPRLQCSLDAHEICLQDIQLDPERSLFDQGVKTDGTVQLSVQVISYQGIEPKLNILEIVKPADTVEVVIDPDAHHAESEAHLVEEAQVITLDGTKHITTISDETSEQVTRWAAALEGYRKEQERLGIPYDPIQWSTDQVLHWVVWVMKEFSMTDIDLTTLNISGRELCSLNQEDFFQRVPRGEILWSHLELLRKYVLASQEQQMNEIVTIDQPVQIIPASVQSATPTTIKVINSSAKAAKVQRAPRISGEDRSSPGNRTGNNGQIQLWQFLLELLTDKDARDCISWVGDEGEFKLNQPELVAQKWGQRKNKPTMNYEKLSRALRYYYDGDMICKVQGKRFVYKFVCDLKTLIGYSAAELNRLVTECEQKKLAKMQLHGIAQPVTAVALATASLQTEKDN
Method in brief: as §1

ETV2 = target: T4, ETV2 (Homo sapiens, UniProt O00321 1-342)
T4 sequence: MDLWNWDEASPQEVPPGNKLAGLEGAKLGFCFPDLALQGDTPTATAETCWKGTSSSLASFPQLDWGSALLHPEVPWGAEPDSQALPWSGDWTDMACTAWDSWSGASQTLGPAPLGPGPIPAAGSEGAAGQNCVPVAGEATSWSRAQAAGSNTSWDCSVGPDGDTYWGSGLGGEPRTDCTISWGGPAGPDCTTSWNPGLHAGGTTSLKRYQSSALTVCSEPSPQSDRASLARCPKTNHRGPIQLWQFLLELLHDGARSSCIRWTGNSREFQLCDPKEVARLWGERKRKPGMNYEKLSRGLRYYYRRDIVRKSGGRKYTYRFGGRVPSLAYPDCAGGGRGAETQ
Method in brief: as §1

ELF3 = target: T5, ELF3 (Homo sapiens, UniProt P78545 1-371)
T5 sequence: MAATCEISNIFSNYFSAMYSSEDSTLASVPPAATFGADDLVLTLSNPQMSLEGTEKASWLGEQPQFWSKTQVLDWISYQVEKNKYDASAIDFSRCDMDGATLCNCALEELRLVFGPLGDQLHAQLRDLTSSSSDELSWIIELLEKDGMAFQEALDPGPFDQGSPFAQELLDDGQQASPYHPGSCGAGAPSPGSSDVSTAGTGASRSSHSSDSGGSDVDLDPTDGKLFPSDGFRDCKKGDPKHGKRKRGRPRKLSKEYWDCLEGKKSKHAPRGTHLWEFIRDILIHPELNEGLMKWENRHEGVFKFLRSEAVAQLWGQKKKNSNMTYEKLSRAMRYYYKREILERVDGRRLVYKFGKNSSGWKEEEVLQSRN
Method in brief: as §1

ELK3 = target: T6, ELK3 (Homo sapiens, UniProt P41970 1-407)
T6 sequence: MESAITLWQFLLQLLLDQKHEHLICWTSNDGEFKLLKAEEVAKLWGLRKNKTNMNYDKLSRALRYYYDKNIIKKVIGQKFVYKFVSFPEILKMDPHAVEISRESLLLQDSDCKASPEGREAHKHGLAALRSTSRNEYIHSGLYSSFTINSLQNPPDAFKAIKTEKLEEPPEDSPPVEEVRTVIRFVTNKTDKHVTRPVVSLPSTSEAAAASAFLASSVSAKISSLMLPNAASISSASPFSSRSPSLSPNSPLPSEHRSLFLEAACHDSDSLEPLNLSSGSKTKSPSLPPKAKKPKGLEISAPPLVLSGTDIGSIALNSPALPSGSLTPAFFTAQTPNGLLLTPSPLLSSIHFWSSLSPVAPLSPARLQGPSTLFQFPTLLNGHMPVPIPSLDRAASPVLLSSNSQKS
Method in brief: as §1

ELK4 = target: T7, ELK4 (Homo sapiens, UniProt P28324-2 1-405)
T7 sequence: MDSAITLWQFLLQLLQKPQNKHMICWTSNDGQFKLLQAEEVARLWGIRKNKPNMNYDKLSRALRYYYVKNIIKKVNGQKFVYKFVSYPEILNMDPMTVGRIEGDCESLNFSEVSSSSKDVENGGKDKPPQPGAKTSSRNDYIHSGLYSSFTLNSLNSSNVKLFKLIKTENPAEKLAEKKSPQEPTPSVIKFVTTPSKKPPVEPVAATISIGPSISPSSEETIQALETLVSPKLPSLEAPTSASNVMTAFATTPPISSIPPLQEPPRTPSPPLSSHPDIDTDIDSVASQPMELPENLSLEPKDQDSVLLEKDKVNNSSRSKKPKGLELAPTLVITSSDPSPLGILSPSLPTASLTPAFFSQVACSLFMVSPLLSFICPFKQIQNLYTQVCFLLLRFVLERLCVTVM
Method in brief: as §1

ETV3 = target: T8, ETV3 (Homo sapiens, UniProt P41162-2 1-143)
T8 sequence: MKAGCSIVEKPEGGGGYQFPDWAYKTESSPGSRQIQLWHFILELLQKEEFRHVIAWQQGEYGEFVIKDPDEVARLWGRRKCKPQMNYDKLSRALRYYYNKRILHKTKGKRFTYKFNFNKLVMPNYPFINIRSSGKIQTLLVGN
Method in brief: as §1

EHF = target: T9, EHF (Homo sapiens, UniProt Q9NZC4 1-300)
T9 sequence: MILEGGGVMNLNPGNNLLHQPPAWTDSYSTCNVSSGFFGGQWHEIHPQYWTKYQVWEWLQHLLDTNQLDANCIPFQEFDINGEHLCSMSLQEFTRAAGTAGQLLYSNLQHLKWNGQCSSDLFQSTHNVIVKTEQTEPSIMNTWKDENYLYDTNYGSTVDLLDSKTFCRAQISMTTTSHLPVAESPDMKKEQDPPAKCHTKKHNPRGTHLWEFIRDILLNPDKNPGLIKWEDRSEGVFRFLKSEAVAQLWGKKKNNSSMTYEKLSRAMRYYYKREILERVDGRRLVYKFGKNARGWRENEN
Method in brief: as §1

ETS2 = target: T10, ETS2 (Homo sapiens, UniProt P15036 1-469)
T10 sequence: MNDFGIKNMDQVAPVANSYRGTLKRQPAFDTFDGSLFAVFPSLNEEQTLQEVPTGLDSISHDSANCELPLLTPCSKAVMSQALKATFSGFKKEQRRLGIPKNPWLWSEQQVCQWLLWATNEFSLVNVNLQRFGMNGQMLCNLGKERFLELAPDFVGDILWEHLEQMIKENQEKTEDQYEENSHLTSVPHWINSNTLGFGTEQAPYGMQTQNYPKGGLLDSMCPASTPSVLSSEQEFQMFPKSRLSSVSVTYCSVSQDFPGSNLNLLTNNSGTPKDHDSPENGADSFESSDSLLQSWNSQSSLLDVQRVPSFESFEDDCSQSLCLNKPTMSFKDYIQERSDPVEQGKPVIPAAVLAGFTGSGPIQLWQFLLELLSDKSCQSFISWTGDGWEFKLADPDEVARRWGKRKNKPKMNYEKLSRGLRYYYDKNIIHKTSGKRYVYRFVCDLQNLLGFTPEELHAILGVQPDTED
Method in brief: as §1

ELF1 = ELF1 (Homo sapiens, UniProt P32519 1-619)
Chain of ELF1 (P32519 whole entry): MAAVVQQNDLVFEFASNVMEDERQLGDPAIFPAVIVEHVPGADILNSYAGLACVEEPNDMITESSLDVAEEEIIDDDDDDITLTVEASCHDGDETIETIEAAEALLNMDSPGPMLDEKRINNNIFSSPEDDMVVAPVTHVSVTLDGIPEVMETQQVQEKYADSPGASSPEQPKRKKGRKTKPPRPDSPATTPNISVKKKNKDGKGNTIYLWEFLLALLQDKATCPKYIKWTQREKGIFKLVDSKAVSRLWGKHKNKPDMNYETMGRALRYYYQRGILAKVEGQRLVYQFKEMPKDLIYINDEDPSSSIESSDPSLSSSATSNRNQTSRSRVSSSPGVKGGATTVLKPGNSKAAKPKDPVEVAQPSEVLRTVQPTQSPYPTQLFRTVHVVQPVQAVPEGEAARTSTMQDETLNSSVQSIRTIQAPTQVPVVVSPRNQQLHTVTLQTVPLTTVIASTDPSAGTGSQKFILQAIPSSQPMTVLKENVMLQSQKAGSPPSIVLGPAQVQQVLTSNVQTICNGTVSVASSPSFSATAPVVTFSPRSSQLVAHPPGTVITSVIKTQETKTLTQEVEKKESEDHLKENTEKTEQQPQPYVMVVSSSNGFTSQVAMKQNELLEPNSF
Method in brief: as §1

SPIB = SPIB (Homo sapiens, UniProt Q01892 1-262)
Chain of SPIB (Q01892 whole entry): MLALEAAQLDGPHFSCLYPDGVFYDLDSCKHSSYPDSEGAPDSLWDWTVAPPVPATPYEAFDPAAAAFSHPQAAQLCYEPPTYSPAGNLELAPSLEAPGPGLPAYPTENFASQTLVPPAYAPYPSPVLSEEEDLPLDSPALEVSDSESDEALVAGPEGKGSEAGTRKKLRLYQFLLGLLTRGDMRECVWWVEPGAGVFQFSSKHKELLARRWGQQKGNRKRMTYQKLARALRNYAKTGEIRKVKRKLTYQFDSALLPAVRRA
Method in brief: as §1

ETV3L = target: T11, ETV3L (Homo sapiens, UniProt Q6ZN32 1-361)
T11 sequence: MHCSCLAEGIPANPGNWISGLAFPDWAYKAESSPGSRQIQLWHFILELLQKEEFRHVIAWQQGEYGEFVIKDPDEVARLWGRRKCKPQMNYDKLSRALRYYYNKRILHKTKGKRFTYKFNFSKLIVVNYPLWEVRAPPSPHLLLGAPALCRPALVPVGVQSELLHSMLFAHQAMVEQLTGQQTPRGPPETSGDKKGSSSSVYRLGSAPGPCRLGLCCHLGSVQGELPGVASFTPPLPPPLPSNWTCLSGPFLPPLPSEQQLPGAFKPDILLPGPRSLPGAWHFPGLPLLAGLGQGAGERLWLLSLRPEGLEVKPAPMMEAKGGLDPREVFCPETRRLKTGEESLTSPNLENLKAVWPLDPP
Method in brief: as §1

ETV7 = target: T12, ETV7 (Homo sapiens, UniProt Q9Y603 1-341)
T12 sequence: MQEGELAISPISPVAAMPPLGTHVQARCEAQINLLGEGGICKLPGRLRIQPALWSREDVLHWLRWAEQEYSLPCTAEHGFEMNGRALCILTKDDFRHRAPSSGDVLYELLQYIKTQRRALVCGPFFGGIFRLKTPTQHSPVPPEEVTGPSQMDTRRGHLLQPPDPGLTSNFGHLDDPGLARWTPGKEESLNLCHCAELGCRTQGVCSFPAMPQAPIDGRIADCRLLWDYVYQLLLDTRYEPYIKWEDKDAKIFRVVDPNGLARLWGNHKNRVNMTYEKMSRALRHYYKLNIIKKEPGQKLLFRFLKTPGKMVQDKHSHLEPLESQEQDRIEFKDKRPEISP
Method in brief: as §1

| Sequence | binding signal (FLI1) | binding signal (ELK1) | binding signal (GABPA) | binding signal (ETV2) | binding signal (ELF3) | binding signal (ELK3) | binding signal (ELK4) | binding signal (ETV3) | binding signal (EHF) | binding signal (ETS2) | binding signal (ELF1) | binding signal (SPIB) | binding signal (ETV3L) | binding signal (ETV7) |
| --- | --- | --- | --- | --- | --- | --- | --- | --- | --- | --- | --- | --- | --- | --- |
| GACCGC | 1.06 fold enrichment (6-mer frequency, TF over GST control) | 1.01 fold enrichment (6-mer frequency, TF over GST control) | 1.06 fold enrichment (6-mer frequency, TF over GST control) | 1.03 fold enrichment (6-mer frequency, TF over GST control) | 1.01 fold enrichment (6-mer frequency, TF over GST control) |  |  |  |  |  |  |  |  |  |
| GCCTGT | 1.02 fold enrichment (6-mer frequency, TF over GST control) |  |  |  |  | 1.03 fold enrichment (6-mer frequency, TF over GST control) | 1.05 fold enrichment (6-mer frequency, TF over GST control) | 1.04 fold enrichment (6-mer frequency, TF over GST control) |  |  |  |  |  |  |
| CATCAG | 1 fold enrichment (6-mer frequency, TF over GST control) | 1.04 fold enrichment (6-mer frequency, TF over GST control) |  |  |  | 1.06 fold enrichment (6-mer frequency, TF over GST control) | 1.06 fold enrichment (6-mer frequency, TF over GST control) |  | 1.03 fold enrichment (6-mer frequency, TF over GST control) | 1 fold enrichment (6-mer frequency, TF over GST control) |  |  |  |  |
| CAGCGC | 1.09 fold enrichment (6-mer frequency, TF over GST control) | 1.03 fold enrichment (6-mer frequency, TF over GST control) | 1.01 fold enrichment (6-mer frequency, TF over GST control) | 1.07 fold enrichment (6-mer frequency, TF over GST control) |  | 1.06 fold enrichment (6-mer frequency, TF over GST control) | 1.06 fold enrichment (6-mer frequency, TF over GST control) | 1 fold enrichment (6-mer frequency, TF over GST control) | 1.01 fold enrichment (6-mer frequency, TF over GST control) | 1.1 fold enrichment (6-mer frequency, TF over GST control) | 1.08 fold enrichment (6-mer frequency, TF over GST control) | 1.07 fold enrichment (6-mer frequency, TF over GST control) | 1.09 fold enrichment (6-mer frequency, TF over GST control) | 1.02 fold enrichment (6-mer frequency, TF over GST control) |
